{"source": "paper PMC4336329", "about": "(PLoS ONE, 2015)", "note": "Out of some 310,000 compounds screened, about 14,000 (4.5%) showed an effect of 50% or more. The effect is printed as a negative number. For the sample, strong results were picked, then their nearest neighbours and some compounds at random.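 Also: peak tail current of the secondary pulse compared with the same well before compound.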", "data": [{"target": "human ether-à-go-go-related gene (hERG) potassium channel (human, UniProt Q12809)", "sequence (Q12809 whole entry, looked up)": "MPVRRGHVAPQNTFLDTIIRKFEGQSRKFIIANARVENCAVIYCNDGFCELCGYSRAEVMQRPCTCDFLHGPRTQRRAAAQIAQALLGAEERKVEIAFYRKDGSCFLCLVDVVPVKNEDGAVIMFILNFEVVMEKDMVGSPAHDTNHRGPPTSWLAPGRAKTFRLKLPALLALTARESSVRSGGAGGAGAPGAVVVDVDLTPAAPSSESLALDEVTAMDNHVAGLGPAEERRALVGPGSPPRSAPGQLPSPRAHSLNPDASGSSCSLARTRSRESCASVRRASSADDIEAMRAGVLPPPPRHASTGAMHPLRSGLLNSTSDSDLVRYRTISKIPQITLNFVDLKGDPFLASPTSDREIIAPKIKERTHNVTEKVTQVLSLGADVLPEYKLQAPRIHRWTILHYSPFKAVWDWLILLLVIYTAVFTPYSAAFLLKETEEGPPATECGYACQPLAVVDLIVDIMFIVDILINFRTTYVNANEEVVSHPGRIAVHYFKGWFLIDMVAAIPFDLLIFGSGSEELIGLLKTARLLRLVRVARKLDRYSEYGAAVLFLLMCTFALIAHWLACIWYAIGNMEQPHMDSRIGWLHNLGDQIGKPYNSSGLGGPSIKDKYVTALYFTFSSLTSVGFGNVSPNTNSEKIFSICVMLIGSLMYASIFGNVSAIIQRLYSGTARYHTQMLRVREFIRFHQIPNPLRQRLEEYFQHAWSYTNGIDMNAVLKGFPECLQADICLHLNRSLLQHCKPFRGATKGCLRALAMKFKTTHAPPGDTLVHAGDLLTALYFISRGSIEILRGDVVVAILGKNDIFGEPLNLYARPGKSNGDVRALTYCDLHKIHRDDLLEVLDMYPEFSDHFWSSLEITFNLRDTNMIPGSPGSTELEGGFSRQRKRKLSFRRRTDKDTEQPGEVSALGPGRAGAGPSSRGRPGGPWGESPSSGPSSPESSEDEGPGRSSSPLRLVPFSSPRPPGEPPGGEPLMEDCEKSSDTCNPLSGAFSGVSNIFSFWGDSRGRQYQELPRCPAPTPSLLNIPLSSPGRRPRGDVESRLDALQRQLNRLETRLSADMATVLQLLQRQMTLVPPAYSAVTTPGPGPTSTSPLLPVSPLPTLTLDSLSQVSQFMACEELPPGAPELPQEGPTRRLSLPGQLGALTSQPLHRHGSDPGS", "assay": "primary screen, population patch clamp on CHO cells stably expressing hERG; higher = less effect of the substance", "units": {"hERG current change (%, negative = inhibition) at 10uM": "%"}, "values": [{"smiles": "O=c1oc2cc(S(=O)(=O)NCCCO)ccc2c2ccc(S(=O)(=O)NCCCO)cc12", "hERG current change (%, negative = inhibition) at 10uM": 16.1}, {"smiles": "CC(=O)N1CCC(N2CCCC(C(=O)c3cccc(Cl)c3)C2)CC1", "note": "(stereo not shown)", "hERG current change (%, negative = inhibition) at 10uM": 5.55}, {"smiles": "COC(=O)CSc1nnc(CNC(=O)c2ccc(S(=O)(=O)N3CCOCC3)cc2)n1C", "hERG current change (%, negative = inhibition) at 10uM": 23.7}, {"smiles": "COc1ccc(CNC2CC(=O)N(C)C2=O)cc1", "note": "(stereo not shown)", "hERG current change (%, negative = inhibition) at 10uM": 13.6}, {"smiles": "CCc1ccc2c(CN(C)Cc3ccccc3OC)cc(=O)oc2c1.O=C(O)C(=O)O", "hERG current change (%, negative = inhibition) at 10uM": -21.3}, {"smiles": "O=C(Nc1ccc(Cl)c(Cl)c1)c1cccnc1", "hERG current change (%, negative = inhibition) at 10uM": -2.86}, {"smiles": "O=C(Nc1cccc(Cl)c1)Nc1cnccn1", "hERG current change (%, negative = inhibition) at 10uM": 29.1}, {"smiles": "O=C(Cc1ccc(Cl)c(Cl)c1)N/N=C/c1cccnc1", "hERG current change (%, negative = inhibition) at 10uM": -40}, {"smiles": "Cn1c(-c2ccccc2)cnc1NCc1cc2c(cc1[N+](=O)[O-])OCO2", "hERG current change (%, negative = inhibition) at 10uM": -55}, {"smiles": "CCn1ncc(Cl)c1C(=O)Nc1ccc2c(c1)CCC2", "hERG current change (%, negative = inhibition) at 10uM": 3.85}, {"smiles": "c1ccc(CCn2nnnc2CN2CCC(n3nnc4ccccc43)CC2)cc1", "hERG current change (%, negative = inhibition) at 10uM": -36.4}, {"smiles": "Cc1cc(C)cc(NC(=S)N2CCN(c3ccc(F)cc3)CC2)c1", "hERG current change (%, negative = inhibition) at 10uM": -8.95}, {"smiles": "CCCCN(C)CCNC(=O)c1ccc2c(c1)NC(=O)C(N1CCCCC1)S2", "note": "(stereo not shown)", "hERG current change (%, negative = inhibition) at 10uM": 2.48}, {"smiles": "Cc1cc(Br)ccc1OCCCCNC(C)(C)C.O=C(O)C(=O)O", "hERG current change (%, negative = inhibition) at 10uM": -53.9}, {"smiles": "Fc1cccc(NC(=S)NCCCN2CCOCC2)c1", "hERG current change (%, negative = inhibition) at 10uM": -0.1}, {"smiles": "Cc1ccc(C(=O)N/C(=C\\c2ccccc2)C(=O)NCCCn2ccnc2)cc1", "hERG current change (%, negative = inhibition) at 10uM": -84.8}, {"smiles": "CCC(c1nnnn1CCOC)N1CCN(c2nc3ccccc3s2)CC1", "note": "(stereo not shown)", "hERG current change (%, negative = inhibition) at 10uM": -34.7}, {"smiles": "COc1ccc(-c2nnc(-c3ccc(N)cc3)o2)cc1", "hERG current change (%, negative = inhibition) at 10uM": -5.64}, {"smiles": "CCOC(=O)C1CCCN(C2=NC(=O)/C(=C/c3ccc(OC)c(OC)c3)S2)C1", "note": "(stereo not shown)", "hERG current change (%, negative = inhibition) at 10uM": -22.8}, {"smiles": "COC(=O)N1CCN(c2ccc(Cl)c(Cl)c2)CC1", "hERG current change (%, negative = inhibition) at 10uM": -1.86}, {"smiles": "Cc1cccc(N2CCN(CC(=O)NCc3ccc(Cl)cc3)CC2)c1C", "hERG current change (%, negative = inhibition) at 10uM": -29.2}, {"smiles": "CCCCc1noc2c1/C(=N\\O)CC(c1ccccc1)C2", "note": "(stereo not shown)", "hERG current change (%, negative = inhibition) at 10uM": 7.26}, {"smiles": "O=C1c2ccccc2C(=O)c2c1cccc2N1CCN(CCO)CC1", "hERG current change (%, negative = inhibition) at 10uM": -69.7}, {"smiles": "O=c1cc(NS(=O)(=O)c2ccccc2)nc(SCc2ccccc2Cl)[nH]1", "hERG current change (%, negative = inhibition) at 10uM": 6.99}, {"smiles": "CCC(c1nnnn1Cc1cccs1)N1CCN(c2nc3ccccc3s2)CC1", "note": "(stereo not shown)", "hERG current change (%, negative = inhibition) at 10uM": -56.1}, {"smiles": "COc1ccc(N2CCN(C(=O)C3CCN(C(=O)c4ccc([N+](=O)[O-])cc4)CC3)CC2)cc1", "hERG current change (%, negative = inhibition) at 10uM": -69}, {"smiles": "O=C(O)C(=O)O.O=[N+]([O-])c1ccc(OCCN2CCCCCC2)cc1", "hERG current change (%, negative = inhibition) at 10uM": -86.1}, {"smiles": "COc1ccc(C(=O)NCC(=O)NCC(=O)OCc2ccc(Cl)cc2)cc1", "hERG current change (%, negative = inhibition) at 10uM": -6.07}, {"smiles": "Cc1cccc(C(=O)N2CCCC(N3CCN(c4ccc(F)cc4)CC3)C2)n1", "note": "(stereo not shown)", "hERG current change (%, negative = inhibition) at 10uM": -48.4}, {"smiles": "CC1CCN(c2oc(-c3ccccc3F)nc2C#N)CC1", "hERG current change (%, negative = inhibition) at 10uM": -10.7}, {"smiles": "O=C(COC(=O)CC1Sc2ccccc2NC1=O)NCc1ccccc1", "note": "(stereo not shown)", "hERG current change (%, negative = inhibition) at 10uM": -21.4}, {"smiles": "CC1(C)CC(=O)C(N=Nc2ccc(F)cc2)=C(O)C1", "hERG current change (%, negative = inhibition) at 10uM": -4.21}, {"smiles": "CN(C)C(=O)CCC(=O)N1CCCCC1C(=O)Nc1ccc(Oc2ccccc2F)cc1", "note": "(stereo not shown)", "hERG current change (%, negative = inhibition) at 10uM": -43.9}, {"smiles": "O=C(CN1CCN(C(=O)CNC(=O)c2ccc3c(c2)OCO3)CC1)Nc1ccccc1Cl", "hERG current change (%, negative = inhibition) at 10uM": -49.3}, {"smiles": "CCN(CC(=O)NC1CCS(=O)(=O)C1)C(=O)COc1ccccc1-c1ccccc1", "note": "(stereo not shown)", "hERG current change (%, negative = inhibition) at 10uM": 11.7}, {"smiles": "c1ccc2c(c1)SCc1nnc(-c3ccncc3)n1-2", "hERG current change (%, negative = inhibition) at 10uM": -2.6}, {"smiles": "CC(C)Cc1nc(N2CCN(C(=O)c3ccccc3)CC2)c(C#N)c2c1CCC2", "hERG current change (%, negative = inhibition) at 10uM": -24.1}, {"smiles": "CCOc1ccc(N2C(=O)CC(NCCc3ccncc3)C2=O)cc1", "note": "(stereo not shown)", "hERG current change (%, negative = inhibition) at 10uM": -5.67}, {"smiles": "Cc1ccc(CNCC(O)(c2ccccc2)c2ccc(F)cc2)cc1", "note": "(stereo not shown)", "hERG current change (%, negative = inhibition) at 10uM": -45.6}, {"smiles": "CC(C)c1ccc(-c2c(C#N)c(N)nc(SCC(=O)N3CCCCCC3)c2C#N)cc1", "hERG current change (%, negative = inhibition) at 10uM": 8.56}, {"smiles": "CC1(C(=O)N2CCN(c3ccc([N+](=O)[O-])cc3)CC2)CC1(Cl)Cl", "note": "(stereo not shown)", "hERG current change (%, negative = inhibition) at 10uM": -72.7}, {"smiles": "COc1ccc(CC(NC(C)=O)C(=O)NC2CCN(C(=O)Nc3ccccc3Cl)CC2)cc1OC", "note": "(stereo not shown)", "hERG current change (%, negative = inhibition) at 10uM": 12.7}, {"smiles": "COc1ccc(-c2cc(C3CCN(c4ncccc4[N+](=O)[O-])CC3)[nH]n2)cc1", "hERG current change (%, negative = inhibition) at 10uM": -5.85}, {"smiles": "CCN(CC)CCSc1nnc2c3ccccc3n(CCc3ccccc3)c2n1", "hERG current change (%, negative = inhibition) at 10uM": -75.3}, {"smiles": "COc1cc(OC)cc(C(=O)OCCNC(=O)Cn2cnc3c2c(=O)n(C)c(=O)n3C)c1", "hERG current change (%, negative = inhibition) at 10uM": 0.82}, {"smiles": "CC1CC(C)CN(CCCNC(=O)c2csc3c2CCCCC3)C1", "note": "(stereo not shown)", "hERG current change (%, negative = inhibition) at 10uM": -61.2}, {"smiles": "O=C(NC1CC2CCC(C1)N2Cc1ccccc1)c1ccccc1Br", "note": "(stereo not shown)", "hERG current change (%, negative = inhibition) at 10uM": -20.1}, {"smiles": "CC1(C)CC(=O)C(C(c2ccc(Br)cc2)C2C(=O)CC(C)(C)CC2=O)C(=O)C1", "hERG current change (%, negative = inhibition) at 10uM": 0.769}, {"smiles": "Cn1c(C(=O)O)ccc1S(=O)(=O)N(Cc1ccccc1)Cc1ccccc1", "hERG current change (%, negative = inhibition) at 10uM": 16.5}, {"smiles": "O=c1[nH]c(CN2CCc3ccccc3C2)nc2ccccc12", "hERG current change (%, negative = inhibition) at 10uM": 5.47}, {"smiles": "N#CCC(=O)NNc1c([N+](=O)[O-])cc(C(F)(F)F)cc1[N+](=O)[O-]", "hERG current change (%, negative = inhibition) at 10uM": 28.8}, {"smiles": "Cc1cc(C)c2cc(C(=O)N3CCC(N4CCCCC4)CC3)[nH]c2c1", "hERG current change (%, negative = inhibition) at 10uM": -69.2}, {"smiles": "Cc1cc(-c2ccc(C)c(S(=O)(=O)N3CCN(c4ccc(F)cc4)CC3)c2)on1", "hERG current change (%, negative = inhibition) at 10uM": -8.14}, {"smiles": "Cc1cc2oc(=O)cc(C)c2c(=O)o1", "hERG current change (%, negative = inhibition) at 10uM": -65.8}, {"smiles": "O=C(C1CCN(Cc2ccccc2)CC1)N1CCN(C/C=C/c2ccccc2)CC1.O=C(O)C(=O)O", "hERG current change (%, negative = inhibition) at 10uM": -33.3}, {"smiles": "Cc1c(C(=O)N2CCN(Cc3ccc4c(c3)OCO4)CC2)sc2ncnc(N3CCN(c4ccccc4)CC3)c12", "hERG current change (%, negative = inhibition) at 10uM": 7.82}, {"smiles": "O=C(NC(=S)NC1CCSC1=O)c1cccs1", "note": "(stereo not shown)", "hERG current change (%, negative = inhibition) at 10uM": 15.9}, {"smiles": "Cc1cccnc1NC(=O)Nc1ccccc1", "hERG current change (%, negative = inhibition) at 10uM": 1.64}]}]}
